In PubChem BioAssay (NCI) one finds growth inhibition data, which are given here for 40 compounds.

Each structure is given as a SMILES string. This is part of a sample that, as a whole, favours compounds with a hit. Of some 79,000 tested, about 15% had one in any assay. A number with no mark means an inactive call. Activity calls are given as the source filed them. Cut-off read from the data, not from the text of the source: active = growth inhibition above about 70%; inactive = the rest.

The experiment can be described thus: NCI Yeast Anticancer Drug Screen. Data for the sgs1 mgt1 strain (AID 161).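 Note: 0% = growth of cultures given vehicle only.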 Particulars: S. cerevisiae sgs1 mgt1 strain, at 5.0 µM (retest, dose inferred, filed as 0.5), hits give high values. The method in brief: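 Yeast cells carrying a defined DNA-repair defect were exposed to test compounds. Growth inhibition was measured relative to vehicle-treated controls.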
`CCOC(=O)/C=C(\CC(=O)OCC)C(=O)OCC`: the growth inhibition is -1%.

In the case of `Cc1cc(Cl)cc2c1NC(=O)C2(O)C(C)C(=O)c1ccc(Cl)cc1` (stereo not given), the growth inhibition was 11%.

As to `C=CS(=O)(=O)c1ccc([N+](=O)[O-])cc1`, the growth inhibition is 21%.

On to `Oc1cc(Br)ccc1/C=N/Nc1ccccn1`, for which the growth inhibition is -19%.

For the compound `CC(C)C(CC(C)(C)C)OC(=O)Nc1cccc2ccccc12` (stereo not given), the growth inhibition was 0%.

Turning to `CC(=O)[O-].O=C(N/N=C/c1ccccc1[O-])c1ccccc1.[Zn+2]`, the growth inhibition was 1%.

As to `COc1cc(C2C(C(=O)Nc3ccc(Cl)c(Cl)c3)=C(C)NC(C)=C2C(=O)Nc2ccc(Cl)c(Cl)c2)ccc1O`, the growth inhibition was 2%.

Turning to `[Ce+3].[Cl-].[O-]/N=C(\c1ccccc1)c1ccccn1.[O-]/N=C(\c1ccccc1)c1ccccn1.[O-]/N=C(\c1ccccc1)c1ccccn1`, the growth inhibition is 32%.

Regarding `CCCCCCCCN1C(=O)c2ccccc2S1(=O)=O`, the growth inhibition was -2%.

In the case of `CC(=O)N(C1=C(Cl)C(=O)c2ccccc2C1=O)c1ccc(C)cc1`, the growth inhibition was 100% (active).

Take `COc1ccc(Cl)c(-c2cc(OC)c(N=N/C(=N/Nc3ccc([N+](=O)[O-])cc3)c3ccc([N+](=O)[O-])cc3)cc2Cl)c1`: the growth inhibition is 44%.

Take `CCOC(=O)CSC(=S)N1CCOCC1`: the growth inhibition was -4%.

As to `CC1(C)COC(c2cccc(C(O)c3ccc(Cl)cc3)c2)=N1` (stereo not given), the growth inhibition was -23%.

In the case of `COc1ccc(/C=C/C(C(=O)O)C(=O)O)cc1`, the growth inhibition is 6%.

For `COc1ccc2c(Cc3ccc(O)cc3)cncc2c1O`, the growth inhibition is -3%.

Regarding `COC1=CC23C=CC1[C@@H](c1ccccc1)C2=C(C)C(=O)N3C(=O)NC1CCCCC1` (stereo not given in full), the growth inhibition was 1%.

Consider `O=c1c2c3c(sc2nc2n1N=C(c1ccc(Br)cc1)CS2)CCCC3`, for which the growth inhibition is -5%.

For the compound `Cc1noc(NS(=O)(=O)c2ccc(N=Nc3cc(N=Nc4ccc(S(=O)(=O)Nc5onc(C)c5C)cc4)c4c(NC(=O)C(Cl)Cl)cccc4c3O)cc2)c1C` (tested in a mixture with another compound), the growth inhibition was 95% (active).

Turning to `CC(=O)OC1=CC2(OC(C)=O)CC(C)(C)C1C1C(=O)C=CC(=O)C12` (stereo not given), the growth inhibition is 0%.

`COC1CCC(/C(C#N)=C/c2ccco2)CC1` (stereo not given): the growth inhibition is -5%.

With `CCN(CC)CCNc1cc(C)nc2c1ccc1c2ccc2c(NCCN(CC)CC)cc(C)nc21`, the growth inhibition is -3%.

As for `O=c1sc(=S)[nH]c2ccccc12`, the growth inhibition is 3%.

For the compound `Oc1c(Br)ccc2c(O)c(Br)ccc12`, the growth inhibition is 36%.

For the compound `Nc1ccccc1CCc1ccccc1`, the growth inhibition is 2%.

Consider `Cc1cc2c(cc1O)CC[C@@H]1[C@@H]2CC[C@]2(C)[C@@H](O)CC[C@@H]12`, for which the growth inhibition is -32%.

In the case of `O=c1c2ccccc2sc2c([N+](=O)[O-])ccc(NCCNCCO)c12`, the growth inhibition was 18%.

For the compound `NC(=S)NNc1c([N+](=O)[O-])cnn(-c2ccccc2)c1=O`, the growth inhibition is -27%.

With `COc1ccccc1NC(=O)c1ccccc1F`, the growth inhibition was -61%.

On to `COc1ccc(/C=C2\SC(=S)N(/C=C(/C#N)C(=O)c3ccc4ccccc4c3)C2=O)cc1OC`, for which the growth inhibition is 1%.

For `COC(=O)C1(OC(=O)CCC(=O)O)C(=O)NC2=C1C(=O)c1ccccc1C2=O` (stereo not given), the growth inhibition was 2%.

As to `Cc1cc(=O)c2c(ccc3cc4ccccc4cc32)[nH]1`, the growth inhibition was -16%.

As to `CCc1nc(N)nc(N)c1-c1ccc(N(C)Cc2ccccc2)c([N+](=O)[O-])c1`, the growth inhibition was 37%.

Turning to `O=C1CSC(c2ccccc2O)N1c1ccc(-n2c(-c3ccccc3)nc3ccccc3c2=O)cc1` (stereo not given), the growth inhibition was 5%.

As for `O=C(C[P+](c1ccccc1)(c1ccccc1)c1ccccc1)c1ccc(Br)cc1`, the growth inhibition was 82% (active).

Consider `O=NN(CCCl)C(=O)Oc1ccc(OC(=O)N(CCCl)N=O)cc1`, for which the growth inhibition was 93% (active).

In the case of `Cc1cccc(C[N+](C)(C)CCCO)c1C`, the growth inhibition was 3%.

On to `CC(C)NC(=O)OCCS(=O)c1c(Cl)c(Cl)nn1C` (stereo not given), for which the growth inhibition is -5%.

Consider `COC1=CC(=O)[C@H]2CC(C)=CC[C@]2(C)C1=O`, for which the growth inhibition is 2%.

As to `Oc1ccc(O)c2c(O)c3ccccc3c(O)c12`, the growth inhibition is 10%.

Regarding `O=[N+]([O-])c1cc(Br)cc(Br)c1O`, the growth inhibition is 10%.
